Laboratory results as given in PubChem BioAssay AID371 (SRMLSC, 2006).
Out of some 3,300 compounds screened, about 280 (8.5%) were called active. Many of the other results were omitted from the sample, so actives are more common in it than they were. Values without a mark were called inactive.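 How the source made its calls: active means mean growth inhibition over the two runs of 50% or more; inactive means mean growth inhibition under 50%.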

experiment: A549 NSCLC cell proliferation inhibitors – ATP luminescence, human non-small cell lung line, primary screen (AID 371); details: at 10 µM, hits give high values;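 further: compound exposure lasted 72 h before the ATP read; 0% = untreated cell signal and 100% = no luminescence left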

SMILES | growth inhibition
COC(=O)c1ccccc1NC(=O)C1COc2ccccc2O1 (centres undefined) | 11.9%
O=C1c2ccccc2C(=O)N1c1ncccn1 | 8.95%
OC(CCN1CCCCC1)(c1ccccc1)C1CCCCC1 (centres undefined) | 1.96%
Oc1c(C=NCc2ccncc2)sc2ccccc12 | 3.71%
O=C(CSc1nc2ccccc2c(=O)n1CC1CCCCC1)N1CCOCC1 | 19.6%
CC(COc1ccccc1)NC(C)C(O)c1ccc(O)cc1 (centres undefined) | 4.38%
CCOC(=O)CNC(=O)CCCCCC(=O)NCC(=O)OCC | -12.7%
CSc1nc2sc3c(c2c2nnnn12)CC(C)(C)OC3 | 9.43%
Cc1cc(C)n(C(=O)CNC(=O)CCc2ccccc2)n1 | -2.74%
CCC(=O)Nc1cccc(-c2nnc(SCC(=O)NCc3ccco3)n2C)c1 | -4.64%
O=c1c(-c2ccc3c(c2)OCCO3)c(C(F)(F)F)oc2cc(O)cc(O)c12 | 71.1% (active)
Cn1c(OCc2ccco2)nc2c1c(=O)n(Cc1ccc(Cl)c(Cl)c1)c(=O)n2C | 59% (active)
COc1ccccc1N1CCN(C(=O)c2c(C)cc(=O)oc2C)CC1 | -0.18%
CCOC(=O)c1c(CN2CCN(CCO)CC2)n(C)c2cc(Br)c(OC)cc12 | 84.4% (active)
O=C(Nc1ccc(N2CCN(C(=O)c3ccccc3)CC2)c(Cl)c1)c1ccc(Br)o1 | 64.9% (active)
CCCCC(=O)O[C@H]1CC[C@H]2[C@@H]3CCc4cc(O)ccc4[C@H]3CC[C@]12C | 92.3% (active)
C=CCn1c(=S)[nH]c2ccccc2c1=O | 6.62%
COc1ccc(CNc2oc(COc3ccccc3Cl)nc2C#N)cc1 | 34.1%
CCN(CC)C(=O)CSc1nc2ccccc2c(=O)n1CC1CCCCC1 | 59.2% (active)
CN1CCN(C(=O)CSc2nc(-c3cccs3)ccc2C#N)CC1 | 3.23%

SMILES | growth inhibition
COc1ccc(CNc2oc(COc3ccc(Cl)cc3)nc2C#N)cc1 | 74.1% (active)
CCOC(=O)c1[nH]c2cc3c(cc2c1NC(=O)CN1CC(C)CC(C)C1)OCO3 (centres undefined) | 6.05%
O=S1CCCSC1c1cccnc1 (centres undefined) | -0.58%
CC(C)Cc1nc(N2CCN(C(=O)C(C)C)CC2)c(C#N)c2c1CCC2 | 42.3%
CC(=O)NCC(=O)OCN1C(=O)c2ccccc2C1=O | -2.75%
CC(COc1ccccc1)N(CCCl)Cc1ccccc1 (centres undefined) | 54.1% (active)
CCOC(=O)N1CCN(c2ncnc3c2[nH]c2ccc(OC)cc23)CC1 | 28.5%
COCCOCCOCCC(=O)NC1CC2CCC1(C)C2(C)C (centres undefined) | 0.85%
O=C(COc1ccccc1)Nc1ccc(-c2nnc(-c3ccco3)o2)cc1 | -6.02%
CCCCOc1ccc(C(=O)Nn2cnnc2)cc1 | -2.48%
Cn1c(=O)c2c(nc(NCc3ccco3)n2Cc2ccc(Cl)cc2Cl)n(C)c1=O | 0.48%
CC(NC(=O)c1ccc(=O)oc1)c1ccccc1 (centres undefined) | 3.88%
CCCCOc1ccc(C(=O)CCN2CCCCC2)cc1 | -1.37%
CCOC(=O)Cc1nnc(Nc2cccc(O)c2)c2ccccc12 | -1.35%
CCCCOc1ccc(C(=O)NCC(=O)NCC(=O)OCC)cc1 | 40.7%
C=C(C)CSc1nnc2n(C)c(=O)c3c4c(sc3n12)CCC4 | 20.2%
Cc1nnc(SCCC#N)n(CCC#N)c1=O | -2.27%
CC(C)(C)c1nnc2sc(SCC(=O)c3ccccc3)nn2c1=O | -7.24%
CN1CCN(Cc2c(O)ccc3c(-c4ccccc4)cc(=O)oc23)CC1 | 8.11%
CCCOC(=O)C1[C@H]2C(=O)N(Cc3ccco3)C[C@]23C=C[C@H]1O3 (some centres undefined) | 9.74%

SMILES | growth inhibition
CC(C)c1nc2n[nH]c(N)c2c2c1CCC2 | -2.18%
Cc1ccc(-n2ncc3c(NCCCOC(C)C)ncnc32)c(C)c1 | 21.4%
CCC(NC(=O)Nc1nnc(C(F)(F)F)s1)(C(F)(F)F)C(F)(F)F | 81.7% (active)
CN1CCN(CCC(=O)N2c3ccccc3Sc3ccc(Cl)cc32)CC1 | 13.4%
Cc1nn(-c2ccccc2)c2c1C(c1ccc(F)cc1F)C(C#N)=C(N)O2 (centres undefined) | 17%
CCOC(=O)c1ccc(N=Cc2nc(-c3ccccc3)oc2OC(C)=O)cc1 | 55.3% (active)
CCOC(=O)C(C(=O)OCC)N(C#N)c1nc(SC)nc(N(C)C)n1 | -4.38%
O=C(O)c1cnn2c(C(F)(F)F)cc(-c3ccco3)nc12 | -1.5%
c1ccc(-c2nnc3n2N=C(c2ccc4c(c2)OCO4)CS3)nc1 | 13.4%
COCCNC(=O)c1c(N)n(/N=C/c2cccs2)c2nc3ccccc3nc12 | 6.53%
CSc1nc(N)nc(SCC(=O)OC(C)C)c1C#N | 17%
CC(=O)c1cc2c(=O)c3ccccc3oc2nc1C | -5.08%
O=S(=O)(c1ccccc1)N1CCC(N2CCN(c3ccccc3)CC2)CC1 | 4.82%
CC(C)C(=O)N1CCN(c2nc(-c3ccccc3)c3c(c2C#N)CCCC3)CC1 | 68% (active)
N#Cc1c(SCC(N)=O)nsc1SCc1ccc(Cl)cc1 | 23.5%
CCOc1ccc(-n2c3nc4ccccc4nc3c3c(=O)n(Cc4ccco4)cnc32)cc1 | 14.6%
C(=C\c1ccccc1)/CN1CCN(C(c2ccccc2)c2ccccc2)CC1 | 22.9%
CN1CCc2c(C#N)c(N3CCCCC3)nc(NCc3ccccc3)c2C1 | 90.4% (active)
COc1cccc(OC)c1OCCN1CCN(C(=O)c2ccco2)CC1 | 2.2%
